# Assay results as given in PubChem BioAssay AID1008 (NMMLSC, 2008).
# In all, about 190,000 compounds went through this assay and about 240 (0.13%) were called active. Rule as the data show it: active = inhibition above about 40%. Only a selection was taken, and actives are over-represented in it overall.
# Target: Bcl-2-related protein A1 (Homo sapiens) (UniProt Q16548)
# Assay: Bfl-1/Bim complex disruptors – biochemical, multiplexed, bead-based flow cytometry, primary screen (AID 1008);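 also: 0% = wells without compound plus tracer and 100% = blocker peptide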
# Details: Bim-Bfl-1 binding inhibition, at 10 µM, active compounds read high
# Bcl-2-related protein A1 (Homo sapiens), sequence (Q16548 whole entry, looked up): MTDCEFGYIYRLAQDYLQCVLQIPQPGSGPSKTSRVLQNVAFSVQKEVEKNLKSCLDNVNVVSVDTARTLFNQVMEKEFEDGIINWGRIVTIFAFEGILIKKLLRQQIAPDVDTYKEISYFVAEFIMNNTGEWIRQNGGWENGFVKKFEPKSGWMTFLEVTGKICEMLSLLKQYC
row,SMILES,inhibition
1,COc1ccc(NC(=O)Nc2ccc3nsnc3c2)cc1,-1% (inactive)
2,O=C(NNC(=O)C1C2CCC(C2)C1C(=O)O)c1ccc(Cl)cc1 (configuration not stated),-8% (inactive)
3,Cn1nnnc1SCC(=O)NNC(=O)c1ccc(Br)cc1,-10% (inactive)
4,O=C(Cn1nc(CNc2ccc(Cl)cc2)[n+]2c1CCCCC2)c1ccc(Cl)cc1,-16% (inactive)
5,Cc1cccc(CSc2nc3c(c(=O)n2C)SCC3)c1,-2% (inactive)
6,CCN(CC)S(=O)(=O)c1ccc(Cl)c(C(=O)NC(C)C(c2cccs2)N2CCCC2)c1 (configuration not stated),-5% (inactive)
7,CCC(C)(C)NC(=O)CN(C(=O)C(=O)Nc1ccc2c(c1)OCCO2)C(C)(C)CC,3% (inactive)
8,O=C(CCN1C(=O)c2ccncc2C1=O)Nc1cc(F)ccc1F,-8% (inactive)
9,COC(=O)c1cc2occc2n1Cc1nc(-c2ccccc2C)oc1C,0% (inactive)
10,CCc1ccc(NC(=O)C(=O)N/N=C(\C)CC(=O)NCCOC)cc1,-3% (inactive)
11,O=C(CCC(=O)Nc1ccccc1)N/N=C/c1ccccc1F,-4% (inactive)
12,CC(=O)Nc1ccc(NC(=S)NC(=O)/C=C/c2ccccc2)cc1,-3% (inactive)
13,COc1cc(C(=O)NNC(=O)c2ccc(S(=O)(=O)N3CCCCC3)cc2)cc(OC)c1OC,7% (inactive)
14,CC(=O)C1=C(C)NC2=C(C(=O)CC(C)(C)C2)C1C (configuration not stated),-2% (inactive)
15,COc1cc(/C=N/NC(=S)Nc2cccnc2)cc(OC)c1O,7% (inactive)
16,Cc1ccccc1NC(=O)CN1C(=O)N/C(=C\c2cccn2-c2cccc(C(=O)O)c2)C1=O,-3% (inactive)
17,Cc1nonc1C1CCCN1Cc1nc(-c2ccc(F)cc2F)oc1C (configuration not stated),-4% (inactive)
18,CCOC(=O)c1cnc2[nH]c3ccccc3n2c1=O,-8% (inactive)
19,O=C(O)CSc1nccc2ccccc12,5% (inactive)
20,COc1cc(OC)cc(-c2nnc(N(C)C(=O)c3ccncc3)s2)c1,-10% (inactive)
21,O=C(O)CC(Cc1ccccc1)C(=O)Nc1ccc([N+](=O)[O-])cc1 (configuration not stated),-14% (inactive)
22,Cc1cc(/C=C2/NC(=O)NC2=O)c(C)n1-c1cccnc1,-4% (inactive)
23,Cc1ccc2c(c1)C1CN(C)CCC1N2C(=S)Nc1ccc(OC(F)F)cc1 (configuration not stated),-7% (inactive)

row,SMILES,inhibition
1,COc1ccc(CC(=O)NCc2nnc(SCC(=O)Nc3ncc(C)s3)n2C)cc1,-5% (inactive)
2,CN(c1ccc2nc3ccccc3c(=O)n2n1)C1CCCCC1,-3% (inactive)
3,Cc1oc2c(c1C(=O)N1CCOCC1)C(=O)c1ccccc1C2=O,-1% (inactive)
4,Cc1ccnc(NC(=O)c2ccco2)n1,-3% (inactive)
5,Cn1c(=O)c2c(ncn2CC(=O)N/N=C/c2cn[nH]c2-c2ccc(F)cc2)n(C)c1=O,-3% (inactive)
6,CC1CCN(S(=O)(=O)c2ccc(S(=O)(=O)NCc3cccnc3)cc2)CC1,6% (inactive)
7,CSCc1cc(N(C)C)nc(SCc2ccc(Cl)cc2Cl)n1,52% (active)
8,CCO[C@H]1OC(C(=O)N2CCCCCCC2)=C[C@@H](c2ccc(C(F)(F)F)cc2)[C@@H]1CCCO,-7% (inactive)
9,CCCCN=C1C([N+](=O)[O-])=CC=C2C1=NC1(CCCCC1)N2O,0% (inactive)
10,CCO[C@H]1OC(C(=O)N2CCOCC2)=C[C@@H](c2ccc3c(c2)OCO3)[C@@H]1CCCO,-4% (inactive)
11,CCc1ccc(NC2Nc3cc(C)nn3S2)cc1 (configuration not stated),-1% (inactive)
12,Cc1ccc(C2CCN(C(=S)Nc3cccc(Cl)c3)C2)cc1 (configuration not stated),-4% (inactive)
13,Cc1ccc(NC(=O)c2ccn(C(=O)Nc3ccccc3)n2)c(C)c1,-2% (inactive)
14,CC1(C)C2CCC1(C)C(OC(=O)c1ccc(O)cc1)C2 (configuration not stated),2% (inactive)
15,O=C(c1cc(=O)c2ccccc2o1)N1CCN(c2ccccc2)CC1,0% (inactive)
16,Cc1n[nH]c(=O)n1-c1ccc(C(C)C)cc1,-5% (inactive)
17,CN(C(=O)COc1ncnc2c1cnn2-c1ccccc1)C1CCCCC1,-7% (inactive)
18,COc1ccc(NC(=O)Nc2ccc3nc(C)c(C)nc3c2)cc1,-2% (inactive)
19,COc1ccc(CN2CCNC(=O)C2CC(=O)N(C)Cc2ccccn2)cc1OC (configuration not stated),-2% (inactive)
20,COc1cccc(NC(=O)Cn2c3ccccc3c3nc4n(c(=O)c32)CCS4)c1,2% (inactive)
21,Cn1cc(CN2CCC(C(O)CCc3ccccc3)CC2)c(-c2ccccc2F)n1 (configuration not stated),-5% (inactive)
22,C=CCc1ccccc1OCC(=O)N/N=C/c1ccccc1OCC,-1% (inactive)
23,CCCCNC(=S)N/N=C1\CCCCc2ccccc21,0% (inactive)

row,SMILES,inhibition
1,CCc1ccc(C2C(C#N)=C(N)N(N(C)C)C3=C2C(=O)CCC3)s1 (configuration not stated),0% (inactive)
2,CCn1c(CNC(=O)c2ccco2)nnc1SCC(=O)Nc1cccc(F)c1,-1% (inactive)
3,CCc1nnc(NC(=O)/C=C/c2ccc(C)o2)s1,-1% (inactive)
4,Cc1cccc(Cn2cnc3c(N)c(C)c(C)cc32)c1,-4% (inactive)
5,Cc1nn(-c2ccccc2)c(NC(=O)c2cccs2)c(-c2ccc(Cl)cc2)c1=O,-7% (inactive)
6,CCOC(=O)C1(Cc2cccc(OC)c2)CCCN(S(=O)(=O)c2cccnc2)C1 (configuration not stated),-2% (inactive)
7,CC1Cc2ccccc2N1C1=CC(=O)CC(C)(C)C1 (configuration not stated),-4% (inactive)
8,O=C(CCN1C(=O)c2ccccc2C1=O)C1=NN[C@@H]2C(=O)N(c3ccc(F)cc3)C(=O)[C@H]12,-9% (inactive)
9,Cc1c(C(=O)c2cccc([N+](=O)[O-])c2)c2ccccn2c1CCC#N,-8% (inactive)
10,C/C(=N/NS(=O)(=O)c1ccccc1)c1ccc(NC(=O)C(F)(F)F)cc1,-2% (inactive)
11,COc1ccc(CNC(=O)COC(=O)/C=C/c2ccc(S(=O)(=O)N3CCOCC3)cc2)cc1,-3% (inactive)
12,Cc1c(NC(=O)/C=C/C(=O)O)cccc1[N+](=O)[O-],-15% (inactive)
13,Cc1cccc(C)c1N1CCN(S(=O)(=O)N2CCCCC2)CC1,-3% (inactive)
14,Cc1cc(Cl)ccc1NC(=S)N1CCC(C(N)=O)(N2CCCCC2)CC1,0% (inactive)
15,CSCCC(NC(=O)c1cc([N+](=O)[O-])cc([N+](=O)[O-])c1)c1nc2ccccc2[nH]1 (configuration not stated),-16% (inactive)
16,O=C1C=CC(=O)N1c1ccc(N2CCCCC2)cc1,11% (inactive)
17,Cc1ccc(/C=N/NC(=O)Cn2ccc(C(F)(F)F)n2)o1,-3% (inactive)
18,COc1ccc(N(C)S(=O)(=O)c2cccc3nsnc23)cc1,-6% (inactive)
19,CO/N=C/CC(=O)c1ccc(OC)cc1,-2% (inactive)
20,COc1ccc(S(=O)(=O)N2CCCCCC2)cc1C(=O)OCC(=O)Nc1cc(C)on1,-1% (inactive)
21,O=C(CC1SC(=Nc2ccccc2)N(Cc2ccccn2)C1=O)Nc1cccc(Cl)c1 (configuration not stated),11% (inactive)
22,CCC(O)C1CCN(Cc2cn(-c3ccc(OC)cc3)nc2-c2cccc(F)c2)CC1 (configuration not stated),-8% (inactive)
23,CC(C)(C)NCCCOc1ccc(Cl)cc1C(C)(C)C,-1% (inactive)

row,SMILES,inhibition
1,O=[N+]([O-])c1cccc(-c2nnc3c4ccccc4c4ccccc4n23)c1,-7% (inactive)
2,CC(C)n1c(O)c(N=Nc2ccccn2)c2ccccc21,-1% (inactive)
3,CC(OC(=O)c1ccccc1OCc1ccc(Cl)cc1)C(N)=O (configuration not stated),-4% (inactive)
4,OCCC1CN(Cc2ccc3nsnc3c2)CCN1C1CCCC1 (configuration not stated),-8% (inactive)
5,Cc1ccc(O)c(-c2cc(C(=O)Nc3c(C)n(C)n(-c4ccccc4)c3=O)[nH]n2)c1,-2% (inactive)
6,COc1ccc(S(=O)(=O)Nc2ccc(O)c(Sc3nc4ccccc4s3)c2)cc1,9% (inactive)
7,COC(c1ccccc1)c1nnc(CCC(=O)N2CCN(CCOc3ccccc3)CC2)o1 (configuration not stated),-5% (inactive)
8,O=C(CN1CCCCCC1)NCCN1C(=O)S/C(=C\c2ccccc2Cl)C1=O,-4% (inactive)
9,CN(C)/N=C/c1cc(Cl)cc([N+](=O)[O-])c1O,0% (inactive)
10,Nc1nc(CC(=O)CSc2ccc(Cl)cc2)nc(Nc2ccc(F)cc2)n1,-12% (inactive)
11,Cc1cc(C(=O)NNC(=O)c2cccc(S(=O)(=O)N3CCOCC3)c2)c2ccccc2n1,-6% (inactive)
12,S=c1ccc2ccccc2[nH]1,-4% (inactive)
13,CCOC(=O)C1(CC2CCCCO2)CCN(Cc2nc(-c3cccs3)oc2C)CC1 (configuration not stated),-5% (inactive)
14,Clc1ccc(CSc2nnc(/C=C/c3ccccc3)o2)c(Cl)c1,-12% (inactive)
15,O=C(Nc1nc(-c2cccnc2)cs1)c1ccccc1F,-9% (inactive)
16,CCOC(=O)CSC1=N/C(=C/c2ccc(-n3cncn3)cc2)C(=O)N1C(C)=O,-5% (inactive)
17,CCN(CCn1cccn1)Cc1nc(-c2ccc(C(=O)OC)cc2)no1,-5% (inactive)
18,Cc1cccc(C2c3[nH]c4ccccc4c3CCN2C(=O)c2cc(-c3cccn3C)n[nH]2)n1 (configuration not stated),-4% (inactive)
19,Fc1ccc(COc2cccc(-c3n[nH]c(=S)o3)c2)cc1,5% (inactive)
20,Cc1ccc(N(C(=O)c2ccc(CN3CCOCC3)o2)C(C(=O)NCCC(C)C)c2cccs2)c(C)c1 (configuration not stated),-7% (inactive)
21,O=C(CCN1CCCCC1)N=Nc1c(O)[nH]c2ccccc12,0% (inactive)
22,C=CCNc1nc(Nc2ccc(Cl)cc2)nc(OC)n1,-6% (inactive)
23,Cn1c(=O)c([N+](=O)[O-])c(Oc2ccccc2)c2ccccc21,0% (inactive)

row,SMILES,inhibition
1,CN(c1ccc(C(=O)NCc2ccccn2)cc1)S(C)(=O)=O,-18% (inactive)
2,O=C(Nc1cccnc1)c1ccc(Cl)cc1[N+](=O)[O-],-1% (inactive)
3,O=C(NCc1ccccn1)c1cc(-c2ccccc2Cl)on1,0% (inactive)
4,CN(C(=O)c1c(Cl)cnn1C)C12CC3CC(CC(C3)C1)C2,21% (inactive)
5,Nc1nc(-c2sc3nc4c(cc3c2N)CCCC4)nc(N2CCOCC2)n1,-5% (inactive)
6,O=C(COC(=O)/C(=C/c1cccs1)c1cccs1)NCc1ccccc1Cl,0% (inactive)
7,Cc1cc(CNCc2c(C(=O)N(C)Cc3ccccc3)nc3ccccn23)nn1C,-6% (inactive)
8,COc1ccc(-c2ccc(CCC(=O)O)n2-c2ccc(O)cc2)cc1,5% (inactive)
9,O=C(O)c1cccc(S(=O)(=O)Nc2ccc(O)cc2Sc2nc3ccccc3s2)c1,7% (inactive)
10,COc1cc(NC(=S)NCCSc2ccc(C)cc2)cc(OC)c1,-1% (inactive)
11,CCOc1ccc(C(CC(=O)O)n2cnnn2)cc1OC (configuration not stated),-4% (inactive)
12,Cc1cc(OC(=O)c2ccccc2)c([N+](=O)[O-])c(=O)[nH]1,-5% (inactive)
13,CC(C)C(C)(C#N)NC(=O)CSc1nc2scc(-c3ccccc3)c2c(=O)[nH]1 (configuration not stated),3% (inactive)
14,C=CCOCCN(C)C1=NS(=O)(=O)c2ccccc21,-4% (inactive)
15,C/C(=N\NC(=O)COc1c(C)cccc1C)c1cccs1,-7% (inactive)
16,CN(C(=O)CSc1nnc(Nc2ccccc2)s1)C1CCS(=O)(=O)C1 (configuration not stated),-5% (inactive)
17,CCOC(=O)c1cc2c(nc1NC(=S)Nc1ccccc1)CC(C)(CC)OC2 (configuration not stated),-11% (inactive)
18,Nc1nc(SCc2ccc([N+](=O)[O-])cc2)c2ncn(C3OC(CO)C(O)C3O)c2n1 (configuration not stated),-10% (inactive)
19,CCOc1ccccc1/C=N/NC(=O)CNC(=O)COc1ccccc1,54% (active)
20,COC(=O)COc1ccc(C2NC(=O)NC(C)=C2C(=O)NCc2ccccc2)cc1OC (configuration not stated),-9% (inactive)
